Source: PubChem BioAssay AID1569 (National Center for Advancing Translational Sciences (NCATS), 2009)
Records with an inconclusive call do not appear. Activity calls are given as the source filed them. Calls follow the shape of the dose curve; as a rule, active = well fitted inhibition curve with a large enough effect; inconclusive = small, poorly fitted or top-dose-only effect, or effect the other way, or another doubt; inactive = no such curve, though single readings can be large or run the other way.

Assay: Confirmation Concentration-Response Assay for lipid storage modulators; also: nearly all actives have a fitted effect of over 80% in size
Conditions: Drosophila S3 cells, lipid droplet BODIPY/CellTracker ratio, 18-24 h
Text: NIH Molecular Libraries Probe Production Centers Network [MLPCN] NIH Chemical Genomics Center [NCGC] MLPCN Grant: 1 R03 MH085686-01 Assay Submitter (PI): Beller, Mathias; Max-Planck-Institut fur Biophysikalische Chemie NCGC Assay Overview: Storing lipids as a reservoir for energy or the anabolism of elementary metabolites is a common feature of probably all cells and is conserved from bacteria to humans. The universal cellular lipid storage organelle is the so-called lipid storage droplet (LD). Although ubiquitous, LDs share a simple structure composed of a hydrophobic core that harbors the storage lipids, which is shielded by a droplet-specific phospholipid monolayer to which proteins are attached. […] Exo1 identified in the primary screen (AID 1519) and several analogs were measured in the lipid storage assay as 24-point concentration-response curves to confirm potency and SAR.
We dispensed 4 uL of cells at 1.25 x 10^6 cells/mL into LoBase Aurora COC 1,536-well plates (black walled, clear bottom) with a bottle-valve solenoid-based dispenser (Aurora) to obtain 5,000 cells/well. […] Fluorescence was detected by excitation of the fluorophores with a 488-nm laser on an Acumen Explorer (TTP Lab Tech). […] Cells were detected using channel 3 (575- 640 nm) with 5-um width and 100-um depth filters. The ratio of the total intensity in PMT channel 1 over total intensity of channel 3 was also calculated. […]
Potency is read from the fitted curve at half-maximal effect.

Structure (SMILES)	Potency
COc1cc2c(cc1OC)[C@@H]1C(=O)c3ccc4c(c3O[C@@H]1CO2)C[C@H](C(C)C)O4	0.0499 µM (active)
O=C(Nc1cccc(Cl)c1)OC1CN2CCC1CC2 (configuration not stated)	8.88 µM (active)
